Measured values as given in PubChem BioAssay AID777 (Sanford-Burnham Center for Chemical Genomics, 2007).
Hit rate of the full screen: of about 96,000 compounds, about 19,000 (20%) were called active.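 Rule for the calls: active = blocking of liver enzyme CYP2C9 beyond about 50% at 5 µM (limit read from the data); inactive = the rest.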 These entries were drawn from the full list.

Each molecule was assayed against Cytochrome P450 2C9 (Homo sapiens) (UniProt P11712) (assay: blockers of cytochrome P450 2C9 activity – biochemical, luminescence, ADME assay, primary screen (AID 777)). Settings: CYP2C9 Supersomes, luciferin-H conversion, at 5 µM, stronger effect = higher value.
Sequence of Cytochrome P450 2C9 (Homo sapiens) (P11712 whole entry, looked up): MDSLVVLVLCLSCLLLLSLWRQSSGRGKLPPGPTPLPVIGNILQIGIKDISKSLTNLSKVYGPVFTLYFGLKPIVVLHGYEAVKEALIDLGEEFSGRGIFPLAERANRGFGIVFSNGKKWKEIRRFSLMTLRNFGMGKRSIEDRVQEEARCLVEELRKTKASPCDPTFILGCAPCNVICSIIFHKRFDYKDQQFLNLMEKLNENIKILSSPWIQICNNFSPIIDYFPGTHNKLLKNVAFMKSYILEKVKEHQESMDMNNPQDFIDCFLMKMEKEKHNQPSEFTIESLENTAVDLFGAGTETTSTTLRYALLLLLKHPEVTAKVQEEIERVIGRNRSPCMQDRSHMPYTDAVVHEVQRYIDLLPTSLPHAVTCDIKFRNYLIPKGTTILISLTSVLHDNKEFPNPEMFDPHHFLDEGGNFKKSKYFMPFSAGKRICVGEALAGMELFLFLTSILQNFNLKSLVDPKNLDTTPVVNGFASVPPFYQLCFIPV

Row | Structure (SMILES) | inhibition
1 | COc1ccccc1-c1nnc(SCC(=O)Nc2cc(C)on2)o1 | -64.2% (inactive)
2 | COC(=O)C1=C(C)N(C)C(C)=C(C(=O)OC)C1c1cccc(Br)c1 | 93.8% (active)
3 | Cc1ccc(S(=O)(=O)c2ccc(Oc3ccccc3)cc2)cc1 | -5.1% (inactive)
4 | Cc1nc(N2CCCC2C(=O)O)c2oc3ccccc3c2n1 (centres undefined) | -6.6% (inactive)
5 | COc1ccc2c(c1)SC(C)CC2=O (centres undefined) | 12.7% (inactive)
6 | COc1nc(N=C(N)N)nc2c(C)cccc12 | -9.5% (inactive)
7 | O=C(CNC(=O)c1ccc(Cl)cc1Cl)NCC(=O)Nc1ccccc1N1CCOCC1 | 57.6% (active)
8 | COn1c(=O)c(=O)n(OC)c2ccccc21 | 3.2% (inactive)
9 | O=C(CCc1ccc(S(=O)(=O)NC2CCCCC2)cc1)NCc1ccccc1 | 86.2% (active)
10 | Cc1ccc(-n2c(SCC(=O)Nc3ccc4c(c3)OCO4)nnc2-c2ccccn2)cc1 | 43% (inactive)
11 | CCC1(C)Cc2c(sc3[nH]c(=S)n(Cc4ccccc4)c(=O)c23)CO1 (centres undefined) | 34.5% (inactive)
12 | C=CCn1c(-c2ccc3[nH]c(C)c(C)c3c2)n[nH]c1=S | 31.1% (inactive)
13 | Cc1ccc(C(c2sc3nc(C)nn3c2O)N2CCN(c3ccccc3)CC2)cc1 (centres undefined) | 36% (inactive)
14 | CC(c1ccco1)N(C(=O)COc1ccccc1[N+](=O)[O-])c1ccccn1 (centres undefined) | 8.1% (inactive)
15 | COC(=O)Cc1nc2ccccc2[nH]1 | 7.9% (inactive)
16 | Cc1cc(C(F)(F)F)nn1-c1nc(-c2ccco2)cc(C(F)(F)F)n1 | 3.1% (inactive)
17 | Cc1ccc(C(=O)NC2CCN(C(=O)N3CCOCC3)CC2)cc1 | -6.4% (inactive)
18 | CCOC(=O)N1CCN(CC(=O)c2ccc3c(c2)CCN3)CC1 | -1.9% (inactive)
19 | O=C(CCN1C(=O)c2ccncc2C1=O)Nc1ccc2c(c1)OCCO2 | -3.9% (inactive)
20 | O=C(O)CCCCc1nc2ccccc2s1 | 2.4% (inactive)
21 | Cc1ccc2c(c1)-c1c(ssc1=S)C(C)(C)N2C(=O)CN1C(=O)c2ccccc2C1=O | 80.6% (active)
22 | Cc1cccc(N2CC(C)Cn3c2nc2c3c(=O)n(CC(=O)OCc3ccccc3)c(=O)n2C)c1 (centres undefined) | 86.9% (active)

Row | Structure (SMILES) | inhibition
23 | CC(=O)c1c(N2CCOCC2)nc(=S)n(Cc2ccccc2)c1C | 12.5% (inactive)
24 | CCCCCCn1c(CN2CCCC(C)C2)nc2c1c(=O)n(C)c(=O)n2C (centres undefined) | 9.5% (inactive)
25 | Cc1ccc(Cl)cc1NC(=O)COC(=O)C1CCCCC1 | 28.6% (inactive)
26 | CCOC(=O)CC1C(=O)NCCN1C(=O)COc1ccc(Br)cc1C (centres undefined) | -12% (inactive)
27 | Cc1ccc(C(=O)NCCNS(=O)(=O)c2ccccc2)cc1 | 60% (active)
28 | Cc1nc(NCc2ccccc2)c(C(N)=O)c2c1COC(C)(C)C2 | 2.7% (inactive)
29 | CC1CC(C)CN(CC(=O)N2c3ccccc3CCc3ccccc32)C1 (centres undefined) | -3.1% (inactive)
30 | O=C(CC1(O)C(=O)N(CN2CCOCC2)c2ccccc21)c1ccccc1 (centres undefined) | -1% (inactive)
31 | O=C(N1CCOCC1)N(Cc1ccccc1)c1ccccn1 | 8.5% (inactive)
32 | Cc1ccc(C2(c3ccc(C)cc3)NC(=O)N(Cc3c(C)noc3C)C2=O)cc1 | 60.8% (active)
33 | CCOC(=O)c1c(C)nc(-c2ccccc2)nc1NC(=O)C(C)C | 23% (inactive)
34 | O=C(O)CCSc1nnc(-c2ccccc2)n1-c1ccccc1 | -14.5% (inactive)
35 | COc1cccc2c1OCC1COc3c(c(=O)n(C)c(=O)n3C)C21 (centres undefined) | -6% (inactive)
36 | Cc1cc(=O)[nH]c(SCc2cc(Cl)ccc2OC(F)F)n1 | 76.4% (active)
37 | Cc1nn(CCOc2ccccc2)c(=O)n1-c1ccccc1F | -10% (inactive)
38 | CCCC(=O)Nc1c(O)c2ccccc2[nH]c1=O | 5.2% (inactive)
39 | COc1ccc(Nc2ncc(C(=O)N3CCN(c4ccccc4OC)CC3)c3ccccc23)cc1 | 65.9% (active)
40 | CCOc1cc2[nH]c(=S)n(Cc3ccc(C(=O)NCCOC)cc3)c(=O)c2cc1OCC | -7.8% (inactive)
41 | CCCOc1ccc(-c2nc(N)n[nH]2)cc1 | 3.7% (inactive)
42 | c1ccc2c(NCC3CCCO3)nc(-c3ccncc3)nc2c1 (centres undefined) | 83% (active)
43 | CS(=O)(=O)N(CC(=O)N1CCN(Cc2ccccc2)CC1)c1ccc2c(c1)OCCO2 | -0.9% (inactive)
44 | CCOC(=O)C1=C(CSc2nnnn2C)N(C)C(=O)NC1c1ccccc1 (centres undefined) | -20.4% (inactive)

Row | Structure (SMILES) | inhibition
45 | CCCC(=O)N1CCc2[nH]c3ccccc3c2C1 | 8.3% (inactive)
46 | O=C1N=C(N2CCCC2)S/C1=C\c1cccc(Br)c1 | -42.1% (inactive)
47 | COc1ccc(N2CCN(Cc3ccc(Br)s3)CC2)cc1 | 78.3% (active)
48 | O=C1CCC(Cc2ccccc2)N1 (centres undefined) | 2% (inactive)
49 | CCOC(=O)C1=C(C)N=c2s/c(=C\C(=O)OC)c(=O)n2C1c1ccc(OC)cc1 (centres undefined) | 6.6% (inactive)
50 | Cc1ccc(-c2csc3nnc(SCC(=O)NCc4ccco4)n23)cc1 | 40.9% (inactive)
51 | CC(C)CCOc1ccc(C(=O)C[N+]2(C)CCOCC2)cc1 | 11% (inactive)
52 | CCCCc1nc2ccccc2c(=O)n1NC(=O)c1c(O)c2cccc3c2n(c1=O)CC3 | 20.8% (inactive)
53 | O=C(O)CN1C(=O)CC(Cc2ccccc2)C1=O (centres undefined) | 7.4% (inactive)
54 | Cc1ccc(Cn2nnc3c(=O)n(CC(=O)N4CCCCC4)cnc32)cc1 | -4.1% (inactive)
55 | CCOC(=O)c1cnc(SCc2nc(N)nc(Nc3ccc(OC)cc3)n2)nc1N | 40.5% (inactive)
56 | Cc1nc2ccc(C(=O)N3CCSCC3)cc2s1 | 0.6% (inactive)
57 | CCN(CC)C(=O)CSC1c2ccccc2C(=O)N1c1ccccc1 (centres undefined) | -6.2% (inactive)
58 | COc1ccc(C(=O)Nc2ccc(CN3CCOCC3)cc2)cc1 | 22.1% (inactive)
59 | O=c1c2ccccc2nnn1CSc1nc2sc3c(c2c(=O)n1CC1CCCO1)CCC3 (centres undefined) | 84.8% (active)
60 | NC(CSC12CC3CC(CC(C3)C1)C2)C(=O)O (centres undefined) | 9.2% (inactive)
61 | CC(C(=O)N1CCOCC1)N1c2cccc3cccc(c23)S1(=O)=O (centres undefined) | -30.6% (inactive)
62 | COC(=O)c1cc(NC(=O)CC2C(=O)NCCN2C(=O)c2ccc(F)cc2)cc(C(=O)OC)c1 (centres undefined) | 46.6% (inactive)
63 | O=S(=O)(N1CCCCC1)N1CCNCC1 | -27.8% (inactive)
64 | O=C(NCCSc1ccccc1)c1ccco1 | -18.4% (inactive)
